In PubChem BioAssay (Tox21):
Values without a mark were called inactive. Calls of active or inactive are those of the source. The call rests on the fitted dose curve; in most records, active means well fitted curve in the direction sought with a large enough effect in the repeat runs; inconclusive means weak or mixed curves; inactive means flat fitted curve, though single readings scatter.

Assay: qHTS assay to test for compound auto fluorescence at 535 nm (green) in HEK293 cell free culture (AID 720682)
Conditions: cell-free medium, green autofluorescence 485/535 nm, hits give high values; series mostly up to 91.3 µM
From the text: U.S. Tox21 Program National Center for Advancing Translational Sciences [NCATS] NIH Chemical Genomics Center [NCGC] U.S. Environmental Protection Agency [EPA] National Institutes of Environmental Health Sciences [NIEHS] National Toxicology Program [NTP] U.S. Food and Drug Administration [FDA] Tox21 Assay Overview: Compound auto fluorescence often interferes with screening of the compound library against various biological targets and signaling pathways. Some of these compounds may have fluorophoric properties. Such properties may interfere with the assay outputs resulting in false positives and/or negatives. To decrease such complications and ensure the compound activities are relevant in terms of biological response, the Tox21 10K compound library was screened for auto fluorescence. From the fluorophores used as reporter signals in our screening assays, the auto fluorescence equivalencies of compounds against three fluorophores have been evaluated: Triamterene, Fluorescein and Rose Bengal sodium for blue, green and red fluorescence, respectively. The fluorescence intensities were measured using Excitation/Emission wavelengths at 405/460nm, 485/535nm and 540/590nm for blue, green and red labels, respectively. This assay includes the green fluorescence data.
Tox21 Assay Protocol Summary: 5 uL of culture medium (DMEM containing 10% FBS) per well was dispensed into black wall/clear bottom 1536-well plates using a Multidrop Combi Dispenser (ThermoFisher Scientific, Waltham, MA). After 23 nL compound or DMSO vehicle was transferred into assay plate by a pintool work station (Kalypsys, San Diego, CA), fluorescence intensities in the assay plates were measured by an Envision (PerkinElmer, Shelton, CT) plate reader using three labels for measuring blue, green and red fluorescence at […] 460, 535 and 590nm respectively.
On the % scale 0 is the no-effect control and ±100 the full control effect.

Row | SMILES | outcome | activity change
1 | BrCc1ccc(Br)cc1 | inactive | –
2 | COc1cc(CC(C)N)cc(OC)c1OC (stereo not given) | inactive | –
3 | C[C@@H](N)[C@@H](O)c1ccccc1 | – | -0.0136% [at 18.6 µM]
4 | CN1C(=O)COc2c(C(=O)NC3CN4CCC3CC4)cc(Cl)cc21 (stereo not given) | inactive | –
5 | CCN(CC)C1CCCCC1 | inactive | –
6 | NCCOS(=O)(=O)O | inactive | –
7 | CCOC(=O)Nc1cccc(OC(=O)Nc2ccccc2)c1 | inactive | –
8 | C[C@H](CN1CCOCC1)C(C(=O)N1CCCC1)(c1ccccc1)c1ccccc1 | inactive | –
9 | Nc1c(Cl)c(F)nc(OCC(=O)O)c1Cl | inactive | –
10 | CCCN1CCC[C@@H]2Cc3nc(N)ncc3C[C@H]21 | inactive | –
11 | N#CN=C1SCCN1Cc1ccc(Cl)nc1 | inactive | –
12 | CC(=O)CN(CC(C)=O)N=O | inactive | –
13 | COc1ccc2c(C(=O)c3ccc(Cl)cc3)c(C)n(CC(=O)O)c2c1 | inactive | –
14 | CCCOc1nn(C(=O)NS(=O)(=O)c2ccccc2C(=O)OC)c(=O)n1C | inactive | –
15 | O=P(O)(O)CN(CP(=O)(O)O)CP(=O)(O)O | – | -0.0587% [at 18.6 µM]
16 | C=C(Cl)CSC(=S)N(CC)CC | inactive | –
17 | OP(O)c1ccccc1 | inactive | –
18 | CON(C)C(=O)Nc1ccc(Br)cc1 | inactive | –
19 | Cc1ccc(-c2nc3ccc(C)cn3c2CC(=O)N(C)C)cc1 | inactive | –
20 | COc1ccc(C=O)cc1O | inactive | –

Row | SMILES | outcome | activity change
21 | Cl/C=C/CCl | inactive | –
22 | CNC(=O)Oc1ccccc1C(C)C | inactive | –
23 | Clc1ccc(C(Cl)(Cl)Cl)cn1 | inactive | –
24 | CNC(=O)NC(O)C(Cl)(Cl)Cl (stereo not given) | inactive | –
25 | CCCCCCCCBr | inactive | –
26 | CC1N=C(N)OC1c1ccccc1 (stereo not given) | inactive | –
27 | ClCCCCCCCl | inactive | –
28 | O=C(NC(=O)c1c(F)cccc1F)Nc1cc(Cl)c(F)c(Cl)c1F | inactive | –
29 | O=C(Cl)OCc1ccccc1 | inactive | –
30 | CCCC(C)(COC(N)=O)COC(N)=O | inactive | –
31 | CON(C)C(=O)Nc1ccc(Br)c(Cl)c1 | inactive | –
32 | O=C(Cl)CCl | inactive | –
33 | O=[N+]([O-])CCO | inactive | –
34 | ClC1=C(Cl)C2(Cl)C(CBr)CC1(Cl)C2(Cl)Cl (stereo not given) | inactive | –
35 | Cc1ccc2cc(C)ccc2c1 | inactive | –
36 | COc1cccc([C@@]2(O)CCCC[C@@H]2CN(C)C)c1 | inactive | –
37 | CC(C)N(Cc1ccccc1)C(=O)C(C)(C)C | inactive | –
38 | CN(C)CCN(C)C | inactive | –
39 | CS(=O)(=O)Cl | inactive | –
40 | CCc1cc(OC)c(C[C@H](C)N)cc1OC | inactive | –
